A short description of test [1]: qHTS assay to identify small molecule antagonists of the estrogen related receptor signaling pathway with the pleiotropic PPARgamma coactivator (PGC) from Tox21 10K library - cell viability counter screen (AID 1224840; active = well fitted cell-killing curve with a large enough effect in the repeat runs, not every such curve was filed as active; also: nearly all actives have a fitted effect of over 40% in size). Summed up:
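Fluorescence read-out of CellTiter-Fluor viability reagent, added after cells had been exposed to compound in DMSO for 17.5 h at 37 C; 30 min development at 37 C/5% CO2. Cells: PGC/ERR line, 2,000/well.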

The target of test [2] is Thyrotropin receptor (Homo sapiens) (UniProt P16473). The experiment in a line: qHTS assay to identify small molecule agonists of the thyroid stimulating hormone receptor (TSHR) signaling pathway (AID 1224843; calls by dose curve; also: nearly all actives have a fitted effect of over 45% in size). The method, boiled down: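 Agonist activity read as cAMP rise via d2/cryptate HTRF competition, 1 h room-temperature detection, in HEK293 cells expressing TSHR. Fifteen-point titrations, each run in triplicate, with a 30 min room-temperature incubation beforehand.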

The nature of test [3]: qHTS assay to identify small molecule agonists of H2AX (AID 1224845; active = well fitted activation curve with a large enough effect in the signal ratio in the repeat runs, not every such curve was filed as active; the % refers to the signal ratio; also: potency is read from the fitted curve at half-maximal effect). Summed up: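 Phospho-H2AX Ser139 measured by HTRF (ex 320 nm; em 665 and 620 nm) after 24 hr antibody incubation. Compounds, 15 concentrations, 0.76% DMSO, were applied to CHO-K1 cells for 3hr at 37C before lysis.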
(In general: Quantitative high-throughput screening tests each substance at several concentrations.)

Test [4] in a line: qHTS assay to identify small molecule agonists of H2AX - cell viability counter screen (AID 1224847; calls by dose curve; also: nearly all actives have a fitted effect of over 30% in size; also: potency is read from the fitted curve at half-maximal effect). The method, boiled down: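 We seed wild-type CHO-K1 cells overnight, treat them for 3 hr at 37C with compounds in 15-concentration series, and quantify remaining viability by CellTiter-Glo luminescence.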
Test [5] is described as follows: qHTS RealTime-Glo MT Cell Viability Assay in HEK293 cells - 32 hour (AID 1224868). Also: top concentration of the series differs between compounds; nearly all actives have a fitted effect of over 50% in size. Summed up:
(§1)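 Cells + reagent dispensed (600 cells/well, HEK293) → 5 h at 37 C/5% CO2 → 23 nL compound in DMSO pinned → 40 h at 37 C → luminescence read at 0, 8, 16, 24, 32, 40 h.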

Test [6] in a line: A CellTox Green Cytotoxicity Assay to monitor cytotoxicity in HEK293 cells - 0 hour (AID 1224869). Also: nearly all actives have a fitted effect of over 50% in size. Also: potency is read from the fitted curve at half-maximal effect. The method, boiled down:
(§2)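 Read-out: fluorescence of a cell-impermeant cyanine dye staining DNA of dead cells, proportional to cytotoxicity. HEK293, 600 cells/well with reagent, compound (23 nL DMSO) added after 5 h; reads at 0, 8, 16, 24, 32, 40 h.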

Test [7] can be described thus: qHTS RealTime-Glo MT Cell Viability Assay in HEK293 cells - 16 hour (AID 1224872). Also: top concentration of the series differs between compounds; nearly all actives have a fitted effect of over 50% in size. The method, boiled down: as §1
The nature of test [8]: qHTS RealTime-Glo MT Cell Viability Assay in HepG2 cells - 8 hour (AID 1224873). Also: nearly all actives have a fitted effect of over 55% in size. Summed up:
(§3)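 Real-time viability: cells seeded at 600 per well together with NanoLuc and cell-permeant prosubstrate, compounds added after 5 h incubation. Luminescence tracked at 0, 8, 16, 24, 32 and 40 h of exposure.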

A short description of test [9]: qHTS RealTime-Glo MT Cell Viability Assay in HEK293 cells - 40 hour (AID 1224874). Also: nearly all actives have a fitted effect of over 50% in size. Also: potency is read from the fitted curve at half-maximal effect. Conditions: RealTime-Glo luminescence; max response: active compounds read low. The method, boiled down:
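Luminescence readout at each listed time point; HEK293, 600 cells/well, RealTime-Glo MT reagent added with cells; compounds pinned (23 nL in DMSO) after 5 h at 37 C; continuous culture at 37 C.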

The nature of test [10]: A CellTox Green Cytotoxicity Assay to monitor cytotoxicity in HEK293 cells - 24 hour (AID 1224875). Also: nearly all actives have a fitted effect of over 45% in size. Also: potency is read from the fitted curve at half-maximal effect. Summed up: as §2
Test [11] is described as follows: A CellTox Green Cytotoxicity Assay to monitor cytotoxicity in HepG2 cells - 16 hour (AID 1224876). Also: nearly all actives have a fitted effect of over 45% in size. Also: potency is read from the fitted curve at half-maximal effect. The method, boiled down:
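HepG2, 600 cells/well premixed w/ CellTox Green; 5 h settle, 37 C/5% CO2; pintool cpd add (DMSO); 37 C, 40 h; fluorescence read at 0, 8, 16, 24, 32, 40 h.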

The nature of test [12]: qHTS assay to identify small molecule agonists of the hypoxia (HIF-1) signaling pathway - cell viability counter screen (AID 1224844; calls by dose curve; also: nearly all actives have a fitted effect of over 50% in size; also: potency is read from the fitted curve at half-maximal effect). The method, boiled down:
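CellTiter-Glo luminescence read-out, 30 min RT, taken in the same wells as the beta-lactamase HRE reporter assay; HRE-bla ME-180 cells, 0.5% dialyzed FBS, 17 hr compound treatment at 37C, 5% CO2.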

Test [13] can be described thus: qHTS assay to identify small molecule agonists of the hypoxia (HIF-1) signaling pathway (AID 1224846; active = well fitted activation curve with a large enough effect in the signal ratio in the repeat runs, not every such curve was filed as active; the % refers to the signal ratio). The method, boiled down: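 Beta-lactamase FRET read-out (CCF4-AM substrate) from ME-180 cells carrying an HRE-driven bla reporter, after 17 hrs compound exposure at 37C/5% CO2. Cells were seeded at 2,000 per well in 0.5% dialyzed FBS medium and preincubated 5 hrs.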

The nature of test [14]: qHTS RealTime-Glo MT Cell Viability Assay in HepG2 cells - 24 hour (AID 1224867). Also: nearly all actives have a fitted effect of over 50% in size. Summed up: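 Real-time, nonlytic viability: 600 HepG2 cells/well mixed with NanoLuc enzyme plus prosubstrate; 5 h settle, compound (DMSO) added by pintool; luminescence monitored over 40 h at 37 C.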
Test [15] in a line: qHTS RealTime-Glo MT Cell Viability Assay in HepG2 cells - 40 hour (AID 1224870). Also: nearly all actives have a fitted effect of over 50% in size. Summed up: as §3
Test [16] can be described thus: A CellTox Green Cytotoxicity Assay to monitor cytotoxicity in HEK293 cells - 40 hour (AID 1224871). Also: nearly all actives have a fitted effect of over 45% in size. Also: potency is read from the fitted curve at half-maximal effect. Summed up: as §2

A number with no mark means an inactive call. Inconclusive results are not listed. Activity calls are given as the source filed them. Unless noted, calls follow the shape of the dose curve; as a rule, active = well fitted curve in the direction sought with a large enough effect in the repeat runs; inconclusive = weak or mixed curves; inactive = no such curve, though single readings can be large; an effect the other way counts as inactive or inconclusive.
% is scaled to controls: 0 for no effect and ±100 for the full control effect.

Thyrotropin receptor (Homo sapiens), sequence (P16473 whole entry, looked up): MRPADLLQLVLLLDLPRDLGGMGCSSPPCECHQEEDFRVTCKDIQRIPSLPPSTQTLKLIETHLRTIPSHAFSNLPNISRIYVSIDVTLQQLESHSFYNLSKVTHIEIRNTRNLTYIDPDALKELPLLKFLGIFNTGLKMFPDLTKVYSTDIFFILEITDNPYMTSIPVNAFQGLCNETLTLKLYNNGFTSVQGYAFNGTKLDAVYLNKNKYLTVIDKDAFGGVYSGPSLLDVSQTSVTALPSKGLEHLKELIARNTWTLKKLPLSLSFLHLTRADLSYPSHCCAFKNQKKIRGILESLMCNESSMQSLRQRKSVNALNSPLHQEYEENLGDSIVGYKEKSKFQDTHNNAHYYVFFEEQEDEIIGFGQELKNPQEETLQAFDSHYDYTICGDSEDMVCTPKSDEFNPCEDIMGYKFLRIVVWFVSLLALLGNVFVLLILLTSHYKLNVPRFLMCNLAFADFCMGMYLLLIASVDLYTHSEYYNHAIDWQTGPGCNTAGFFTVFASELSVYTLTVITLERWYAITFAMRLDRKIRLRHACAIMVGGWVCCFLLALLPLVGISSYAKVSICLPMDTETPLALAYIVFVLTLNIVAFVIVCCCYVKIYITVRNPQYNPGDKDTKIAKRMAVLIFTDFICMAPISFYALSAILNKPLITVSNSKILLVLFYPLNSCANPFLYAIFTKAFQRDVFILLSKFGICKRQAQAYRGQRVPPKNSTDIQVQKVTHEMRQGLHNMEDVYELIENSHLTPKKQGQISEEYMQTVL

On to `N#Cc1ccc(C/C(=N/NC(=O)Nc2ccc(OC(F)(F)F)cc2)c2cccc(C(F)(F)F)c2)cc1`, for which the Potency entry in [1], in [2], in test [3], in test [4], in test [5] and in test [6] was “inactive” each time. The Potency result in [7], in test [8], in [10] and in [11] was “inactive” throughout. Further, the max response in [9] was -2.78%.

As to `c1ccc2cc3c4ccccc4c4ccccc4c3cc2c1`, the Potency entry in [1], in test [2], in test [13], in test [14], in [5] and in test [6] was “inactive” throughout. The Potency entry in test [15], in [8], in test [10] and in test [11] was “inactive” in each case. For the same compound, the Potency was 22 µM (active) in test [12] and 101 µM (active) in test [4]. Besides, the max response in [9] is -2.98%.

For the compound `C=Cc1ccc(O)c(OC)c1`, the Potency entry in test [1], in test [2], in [12], in [13], in test [4] and in [14] was “inactive” in each case. In addition, the Potency result in test [5], in test [6], in test [15], in test [16], in test [8] and in test [10] was “inactive” throughout. In test [11], the Potency result is “inactive”. Also, in [9], the max response was 2.13%.

On to `CCOc1nc(F)cc2nc(S(=O)(=O)Nc3c(Cl)cccc3C(=O)OC)nn12`, for which the Potency result in test [1], in [2], in test [3], in test [13], in test [4] and in [14] was “inactive” each time. For the same compound, the Potency result in test [5], in [6], in test [15], in [7], in [8] and in test [10] was “inactive” in each case. The Potency result in test [11] is “inactive”. For the same compound, the max response in [9] was 9.81%.

For the compound `Cn1c(=O)[nH]c2ncn(C)c2c1=O`, the Potency entry in test [1], in [2], in test [12], in test [3], in test [4] and in [14] was “inactive” in each case. Further, the Potency result in test [5], in test [6], in test [15], in test [7], in test [10] and in test [11] was “inactive” each time. Moreover, in [9], the max response was 3.46%.

`CC(C)c1ccc2sc3ccccc3c(=O)c2c1`: the Potency result in test [1], in [12], in [3], in test [13], in [14] and in test [6] was “inactive” each time. For the same compound, the Potency entry in test [15], in [16], in test [8], in test [10] and in [11] was “inactive” in each case. For the same compound, in test [4], the Potency is 50.5 µM (active).

Consider `Cc1ccc2nc(-c3ccc(N)cc3)sc2c1S(=O)(=O)O`, for which the Potency entry in test [1], in [2], in [12], in test [4], in test [14] and in [5] was “inactive” each time. Also, the Potency result in test [6], in test [15], in test [16], in test [10] and in test [11] was “inactive” each time. In [9], the max response was -21.6%.

In the case of `O=C(c1ccccc1)c1ccc(Cl)cc1`, the Potency entry in test [1], in test [2], in test [12], in test [13], in [4] and in test [14] was “inactive” in each case. Besides, the Potency entry in [5], in test [6], in test [15], in test [8], in test [10] and in [11] was “inactive” throughout. The max response in [9] was 0.405%.

As for `CCOc1ccc([N+](=O)[O-])cc1`, the Potency entry in [1], in test [12], in [3], in test [13], in [4] and in [14] was “inactive” in each case. In addition, the Potency entry in [6], in test [15] and in [8] was “inactive” throughout. Also, the Potency in test [9] was 49.7 µM (active); in [10] it was 44.3 µM (active).

`COCCC(=O)OC`: the Potency result in test [1], in [2], in test [12], in [13], in [4] and in [14] was “inactive” each time. In addition, the Potency result in test [5], in [6], in [15], in test [16], in [7] and in test [8] was “inactive” in each case. Moreover, the Potency result in test [10] and in [11] was “inactive” each time. Further, the max response in test [9] was 1.08%.

Take `O=C(Cl)c1ccc(Cl)cc1Cl`: the Potency entry in test [1], in test [12], in test [13], in test [4] and in test [6] was “inactive” throughout. Besides, the Potency in test [3] was 101 µM (active); in test [16], 49 µM (active).

In the case of `C=CC(=O)OCC(Br)CBr` (stereo not given), the Potency entry in test [1], in test [2], in [3], in [4], in test [14] and in test [6] was “inactive” throughout. Moreover, the Potency entry in test [15], in [8], in test [10] and in test [11] was “inactive” throughout.

For `CN(C/C=C/c1ccccc1)Cc1cccc2ccccc12`, the Potency result in test [1], in test [2] and in test [12] was “inactive” in each case. Besides, the Potency in test [3] was 55.2 µM (active); in [4], 43.8 µM (active); in [6], 19 µM (active); in [16], 21.3 µM (active); in test [10], 19 µM (active); in test [11], 23.9 µM (active).

As for `COc1c(Br)cc(Br)c(C)c1Br`, the Potency entry in [1], in test [2], in test [12], in [13], in [4] and in test [14] was “inactive” each time. Moreover, the Potency entry in test [5], in test [6], in test [15], in test [16], in test [7] and in test [10] was “inactive” throughout. For the same compound, in test [9], the max response is 1.46%.

As for `CSc1nnc(C(C)(C)C)c(=O)[nH]1`, the Potency result in [1], in test [12], in [3], in test [13], in test [14] and in test [5] was “inactive” in each case. The Potency entry in test [6], in test [15], in test [16], in test [8], in test [10] and in test [11] was “inactive” each time. The max response in test [9] was 1.65%.

For `CC1CCC(C(C)(C)O)CC1` (stereo not given), the Potency entry in test [1], in [12], in test [3], in test [13], in test [4] and in test [14] was “inactive” throughout. In addition, the Potency entry in [5], in test [6], in test [15], in test [16], in test [7] and in [8] was “inactive” each time. The Potency result in [10] and in [11] was “inactive” throughout. In addition, the max response in test [9] is 0.893%.

Source of the values: PubChem BioAssay (Tox21).
